Sampled rows, rich in hits. Any-hit rate of the full collection: about 19%.
ASM inhibitor: blocks human secretory acid sphingomyelinase; AID 504937; P17405; placental ASM, HMU-PC fluorogenic substrate, 60 min; Potency, µM (top dose mostly 57.5 µM), most hits filed as inhibitors; 340,000 tested, 0.006% active
Target sequence (P17405 47-631 limits assumed): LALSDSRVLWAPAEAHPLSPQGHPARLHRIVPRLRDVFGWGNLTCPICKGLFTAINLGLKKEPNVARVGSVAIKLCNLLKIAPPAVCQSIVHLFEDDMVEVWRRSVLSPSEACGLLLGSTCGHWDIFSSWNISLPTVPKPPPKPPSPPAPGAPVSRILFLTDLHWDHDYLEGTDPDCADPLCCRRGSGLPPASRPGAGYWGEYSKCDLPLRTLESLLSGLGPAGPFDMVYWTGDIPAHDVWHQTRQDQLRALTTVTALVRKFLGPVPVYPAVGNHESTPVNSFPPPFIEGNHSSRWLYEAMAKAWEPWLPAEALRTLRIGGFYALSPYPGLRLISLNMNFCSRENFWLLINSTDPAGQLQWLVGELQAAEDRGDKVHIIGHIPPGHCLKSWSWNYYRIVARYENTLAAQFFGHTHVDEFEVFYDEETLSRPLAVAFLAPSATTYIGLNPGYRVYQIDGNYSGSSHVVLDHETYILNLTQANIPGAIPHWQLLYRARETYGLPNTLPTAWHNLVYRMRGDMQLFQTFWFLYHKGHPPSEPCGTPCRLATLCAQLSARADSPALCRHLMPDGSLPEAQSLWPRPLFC
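Steps: dispense placental human ASM, pin compound, wait 10 min at room temperature, add HMU-PC0 substrate at 9 uM final, incubate 60 min at 37 °C, add stop solution raising pH to 10, read fluorescence.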
HepG2 viability: counter-screen for TGF-b inhibitors: cytotoxicity in HepG2 cells. HepG2 CAGA-GFP viability, ATP luminescence, 18 h. Potency, µM (highest dose often 46.1 µM), most hits filed as cytotoxic. 410,000 tested, 0.76% active. AID 588856
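CellTiter-Glo luminescence gave cytotoxicity after 18 hours at 37 degrees C. The cells were HepG2 CAGA-GFP in 1% FBS DMEM, stimulated with 500 pg/mL TGF-beta after compound addition. %Activity was normalised to no-cell wells (complete cell-killing) and DMSO (no toxicity), and curves were fitted and classified.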
TGFb inhibitor: inhibitors of TGF-b signaling; HepG2 CAGA-GFP TGF-b/SMAD3 reporter, GFP fluorescence, 18 h; TGF-beta stimulated, 500 pg/mL final; Potency, µM (doses to about 46.1 µM), actives largely listed as inhibitors; 410,000 tested, 1.2% active; note: nearly all actives have a fitted effect of over 65% in size
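Smad-responsive CAGA-GFP expression was quantified in HEPG2 cells exposed to compounds and 500 pg/mL final TGF-beta for 18 h at 37 degrees C; unstimulated wells defined full inhibition.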
DT40 TDP1 CPT: DT40-hTDP1 cell growth loss with CPT; Potency, µM (titrated, usually from 46.2 µM), usual class: inhibitors; 420,000 tested, 12% active; chicken DT40 Tdp1-/-;hTDP1 cells + 20 nM CPT, ATP luminescence, 48 h; note: nearly all actives have a fitted effect of over 55% in size
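Chicken DT40 Tdp1-/- cells stably complemented with human TDP1 were seeded at 400 cells/well in medium containing 20 nM camptothecin, exposed to pin-transferred compounds, and grown at 37 °C for at least 48 hr. Viability was read as ATP luminescence.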
IL-1B inflam inh: inflammasome signaling inhibition, IL-1 beta readout; 360,000 tested, 4.7% active; THP-1 LPS/ATP IL-1B secretion, AlphaLISA, 16 h; stronger effect = lower value; activity change, % at 57.5 µM; AID 743279; in the data active = activity change below about -50%; inconclusive = mostly about -30% to -49%
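Secreted IL-1B measured by AlphaLISA bead assay after 16 h compound exposure of THP-1 cells; compounds (final up to 57.5 uM) added 1 h before LPS (250 ng/mL) and ATP (1.25 mM) stimulation; lower signal means less secretion.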
DT40 TDP1 no CPT: qHTS for Inhibitors of human tyrosyl-DNA phosphodiesterase 1 (TDP1): qHTS in cells in absence of CPT; DT40 Tdp1-/- hTDP1 cells, no CPT, ATP luminescence, 48 h; Potency, µM (top dose mostly 46.2 µM), usual class: inhibitors; 420,000 tested, 15% active; note: nearly all actives have a fitted effect of over 55% in size
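Compound effects on proliferation are scored in DT40 Tdp1-/-;hTDP1 cells in the absence of CPT. ATP levels (CellTiter-Glo luminescence) are recorded after a ≥48 hr, 37 °C incubation.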
Hits are given with their value; i = inactive; ? = inconclusive; nt = not tested or not shown. Unless noted, calls come from the whole dose curve; as a rule, active = well fitted curve in the direction sought with a large enough effect; inconclusive = small, poorly fitted or top-dose-only effect, or another doubt; inactive = no such curve, though single readings can be large; an effect the other way counts as inactive or inconclusive.

SMILES	ASM inhibitor	HepG2 viability	TGFb inhibitor	DT40 TDP1 CPT	IL-1B inflam inh	DT40 TDP1 no CPT
CCOC(=O)C(=Cc1ccc(Br)cc1)C(=O)OCC	i	14µM	18µM	12µM	-97	2.9µM
Cc1cn2c(=O)cc(COc3ccc(NC(=O)c4cccc(F)c4)cc3)nc2s1	nt	i	i	i	nt	i
CCOC(=O)C1CCN(C(=O)C(C)Sc2nnc3ccccn23)CC1 (stereo not given)	i	i	i	i	i	i
O=C(Cc1cccs1)Nc1ccccc1F	i	i	i	i	i	i
CN(Cc1cnn(-c2ccccc2)c1)C(=O)c1cccc(S(=O)(=O)N(C)c2ccccc2)c1	nt	i	i	18.4µM	i	16.4µM
CCc1[nH]nc(C(=O)N2CCCC(C(=O)c3cccc(OC(C)C)c3)C2)c1C (stereo not given)	i	i	i	?	?	16µM
CCOC(=O)c1sc(C)c2c(=O)n(Cc3ccc(Cl)cc3)c(C)nc12	i	i	i	23µM	i	16µM
COc1ccc(C2C(C(=O)Nc3cccnc3)=C(C)Nc3nc(SCc4ccccc4)nn32)cc1 (stereo not given)	nt	i	i	i	nt	i
Cc1csc2nc(O)c(C(=O)NCc3ccc4c(c3)OCO4)c(=O)n12	i	i	i	?	i	23µM
CC1CCCCN1c1cc(C#N)c(C#N)cc1[N+](=O)[O-] (stereo not given)	i	i	i	18.4µM	i	i
Cn1c2ccccc2c2cc(/C=N/NC(=O)c3ccccc3F)ccc21	i	i	i	23µM	i	?
COc1ccccc1NC(=O)CN1CCN(CC(=O)Nc2ccc(F)cc2)CC1	i	i	i	i	i	?
CCOCCCNC(=O)c1ccc2c(=O)n(CCc3ccc(OC)c(OC)c3)c(=O)[nH]c2c1	nt	i	i	6.5µM	nt	4.1µM
CN1c2ccccc2C(C)(C)C12CC(CCl)=NO2 (stereo not given)	i	i	i	16µM	i	21µM

From PubChem
